Inconclusive results are not listed. Calls of active or inactive are those of the source. The call rests on the fitted dose curve; in most records, active means well fitted curve in the direction sought with a large enough effect in the repeat runs; inconclusive means weak or mixed curves; inactive means no such curve, though single readings can be large; an effect the other way counts as inactive or inconclusive.
Columns and labels:
[1] = A CellTox Green Cytotoxicity Assay to monitor cytotoxicity in HEK293 cells - 40 hour (AID 1224871); further: nearly all actives have a fitted effect of over 45% in size
Summary of the method: (§1)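 Cells (HEK293, 600/well) and dye reagent are dispensed together. After 5 h at 37 C, 23 nL compound is pinned in. Plates stay at 37 C for 40 h with fluorescence read at 0h, 8h, 16h, 24h, 32h and 40h.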

[2] = qHTS RealTime-Glo MT Cell Viability Assay in HEK293 cells - 16 hour (AID 1224872); further: top concentration of the series differs between compounds; nearly all actives have a fitted effect of over 50% in size
Summary of the method: (§2)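 Quantitative high-throughput screen of the Tox21 10K library in HEK293: cells and RealTime-Glo reagents plated together, compound added at 5 h, luminescence monitored through 40 h at 37 C.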

[3] = qHTS RealTime-Glo MT Cell Viability Assay in HepG2 cells - 8 hour (AID 1224873); further: nearly all actives have a fitted effect of over 55% in size
Summary of the method: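 HepG2 cells mixed with RealTime-Glo MT reagents (NanoLuc plus cell-permeant prosubstrate) were seeded at 600 cells/well, incubated 5 h at 37 C/5% CO2, then pinned with compounds in DMSO; nonlytic luminescence tracked viability during 40 h treatment.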

[4] = qHTS RealTime-Glo MT Cell Viability Assay in HEK293 cells - 40 hour (AID 1224874); conditions: RealTime-Glo luminescence; max response: stronger effect = lower value; further: nearly all actives have a fitted effect of over 50% in size
Summary of the method: (§3)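 Real-time viability in HEK293: signal arises when living cells convert a prosubstrate for NanoLuc in the medium, so luminescence tracks viable cell number. Compound (23 nL, DMSO) added 5 h post-seeding; kinetic reads at 0–40 h, 37 C.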

[5] = A CellTox Green Cytotoxicity Assay to monitor cytotoxicity in HEK293 cells - 24 hour (AID 1224875); further: series mostly up to about 77 µM; nearly all actives have a fitted effect of over 45% in size
Summary of the method: as §1

[6] = A CellTox Green Cytotoxicity Assay to monitor cytotoxicity in HepG2 cells - 16 hour (AID 1224876); further: nearly all actives have a fitted effect of over 45% in size
Summary of the method: (§4)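 Cells and non-lytic dye reagent are dispensed together (600 HepG2 cells/well) and incubated 5 h before DMSO compound transfer. Kinetic fluorescence is then recorded in the same wells during 40 h at 37 C.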

[7] = qHTS RealTime-Glo MT Cell Viability Assay in HepG2 cells - 32 hour (AID 1224877); further: nearly all actives have a fitted effect of over 55% in size
Summary of the method: (§5)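 Compound treatment began 5 h after plating HepG2 cells (600/well) with NanoLuc luciferase and prosubstrate. Plates stayed at 37 C for 40 h; luminescence was captured at six time points, 0 h through 40 h.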

[8] = A CellTox Green Cytotoxicity Assay to monitor cytotoxicity in HepG2 cells - 24 hour (AID 1224878); further: nearly all actives have a fitted effect of over 45% in size
Summary of the method: as §4

[9] = A CellTox Green Cytotoxicity Assay to monitor cytotoxicity in HepG2 cells - 40 hour (AID 1224879); further: nearly all actives have a fitted effect of over 40% in size
Summary of the method: as §4

[10] = qHTS RealTime-Glo MT Cell Viability Assay in HEK293 cells - 0 hour (AID 1224880)
Summary of the method: as §3

[11] = A CellTox Green Cytotoxicity Assay to monitor cytotoxicity in HEK293 cells - 32 hour (AID 1224881); further: nearly all actives have a fitted effect of over 40% in size
Summary of the method: as §1

[12] = A CellTox Green Cytotoxicity Assay to monitor cytotoxicity in HepG2 cells - 0 hour (AID 1224882); further: nearly all actives have a fitted effect of over 35% in size
Summary of the method: as §4

[13] = A CellTox Green Cytotoxicity Assay to monitor cytotoxicity in HepG2 cells - 32 hour (AID 1224883); further: nearly all actives have a fitted effect of over 50% in size
Summary of the method: as §4

[14] = A CellTox Green Cytotoxicity Assay to monitor cytotoxicity in HEK293 cells - 8 hour (AID 1224884); further: nearly all actives have a fitted effect of over 35% in size
Summary of the method: as §1

[15] = qHTS RealTime-Glo MT Cell Viability Assay in HepG2 cells - 16 hour (AID 1224885); further: nearly all actives have a fitted effect of over 50% in size
Summary of the method: as §5

[16] = qHTS RealTime-Glo MT Cell Viability Assay in HEK293 cells - 24 hour (AID 1224886)
Summary of the method: as §2

[17] = qHTS RealTime-Glo MT Cell Viability Assay in HEK293 cells - 8 hour (AID 1224887)
Summary of the method: as §3

[18] = A CellTox Green Cytotoxicity Assay to monitor cytotoxicity in HEK293 cells - 16 hour (AID 1224888); further: nearly all actives have a fitted effect of over 35% in size
Summary of the method: as §1

[19] = qHTS RealTime-Glo MT Cell Viability Assay in HepG2 cells - 0 hour (AID 1224889); further: nearly all actives have a fitted effect of over 50% in size
Summary of the method: as §5

[20] = A CellTox Green Cytotoxicity Assay to monitor cytotoxicity in HepG2 cells - 8 hour (AID 1224890); further: nearly all actives have a fitted effect of over 45% in size
Summary of the method: as §4
On the % scale 0 is the no-effect control and ±100 the full control effect.

Nc1ccc(N=Nc2ccc(N)cc2)cc1
inactive: Potency [1] | Potency [2] | Potency [3] | max response [4] -7.32% | Potency [5] | Potency [6] | Potency [7] | Potency [8] | Potency [9] | Potency [10] | Potency [11] | Potency [12] | Potency [13] | Potency [14] | Potency [15] | Potency [16] | Potency [17] | Potency [18]

COc1ccc(C)cc1
inactive: Potency [1] | Potency [2] | Potency [3] | max response [4] 9.25% | Potency [5] | Potency [6] | Potency [7] | Potency [8] | Potency [9] | Potency [10] | Potency [11] | Potency [12] | Potency [13] | Potency [14] | Potency [15] | Potency [16] | Potency [17] | Potency [18] | Potency [19]

CCc1ccc(C)cc1
inactive: Potency [1] | Potency [2] | Potency [3] | max response [4] 11.4% | Potency [5] | Potency [6] | Potency [7] | Potency [8] | Potency [9] | Potency [10] | Potency [11] | Potency [12] | Potency [13] | Potency [14] | Potency [15] | Potency [16] | Potency [17] | Potency [18] | Potency [19] | Potency [20]

CCCCCCCC/C=C/C(=O)O
inactive: Potency [1] | Potency [2] | Potency [3] | max response [4] 8.87% | Potency [5] | Potency [6] | Potency [7] | Potency [8] | Potency [9] | Potency [10] | Potency [11] | Potency [12] | Potency [13] | Potency [14] | Potency [15] | Potency [16] | Potency [17] | Potency [18] | Potency [19]

CCN(CC)C(=O)/C(C#N)=C/c1cc(O)c(O)c([N+](=O)[O-])c1
inactive: Potency [1] | Potency [2] | Potency [3] | max response [4] 29.1% | Potency [5] | Potency [6] | Potency [7] | Potency [8] | Potency [9] | Potency [10] | Potency [11] | Potency [12] | Potency [13] | Potency [14] | Potency [15] | Potency [16] | Potency [17] | Potency [18] | Potency [19] | Potency [20]

O=CNNC=O
inactive: Potency [1] | Potency [2] | Potency [3] | max response [4] 10.2% | Potency [5] | Potency [6] | Potency [7] | Potency [8] | Potency [9] | Potency [10] | Potency [11] | Potency [12] | Potency [13] | Potency [14] | Potency [15] | Potency [16] | Potency [17] | Potency [18] | Potency [19] | Potency [20]

O=C(Nc1ccc(C(=O)O)c(O)c1)c1ccccc1
inactive: Potency [1] | Potency [2] | Potency [3] | max response [4] 8.29% | Potency [5] | Potency [6] | Potency [7] | Potency [8] | Potency [9] | Potency [10] | Potency [11] | Potency [12] | Potency [13] | Potency [14] | Potency [15] | Potency [16] | Potency [17] | Potency [18] | Potency [19] | Potency [20]

Cc1c[nH]c2ccccc12
inactive: Potency [1] | Potency [2] | Potency [3] | max response [4] 17.2% | Potency [5] | Potency [6] | Potency [7] | Potency [8] | Potency [9] | Potency [10] | Potency [11] | Potency [12] | Potency [13] | Potency [14] | Potency [15] | Potency [16] | Potency [17] | Potency [18] | Potency [19]

CCCCCCCCCCCSCC(=O)O
inactive: Potency [1] | Potency [2] | Potency [3] | max response [4] 2.44% | Potency [5] | Potency [6] | Potency [7] | Potency [8] | Potency [9] | Potency [10] | Potency [11] | Potency [12] | Potency [13] | Potency [14] | Potency [15] | Potency [16] | Potency [17] | Potency [18] | Potency [19] | Potency [20]

CCC(=O)OCc1ccc(OC)cc1
inactive: Potency [1] | Potency [2] | Potency [3] | max response [4] 0.878% | Potency [5] | Potency [6] | Potency [7] | Potency [8] | Potency [9] | Potency [10] | Potency [11] | Potency [12] | Potency [13] | Potency [14] | Potency [15] | Potency [16] | Potency [17] | Potency [18] | Potency [19] | Potency [20]

CC(C)(C(=O)c1cccnc1)c1cccnc1
inactive: Potency [1] | Potency [2] | Potency [3] | max response [4] 6.53% | Potency [5] | Potency [6] | Potency [7] | Potency [8] | Potency [9] | Potency [10] | Potency [11] | Potency [12] | Potency [13] | Potency [14] | Potency [15] | Potency [16] | Potency [17] | Potency [18] | Potency [19] | Potency [20]

CCCCCCC(O)CCOC(C)=O (configuration not stated)
inactive: Potency [1] | Potency [2] | Potency [3] | max response [4] 0.328% | Potency [5] | Potency [6] | Potency [7] | Potency [8] | Potency [9] | Potency [10] | Potency [11] | Potency [12] | Potency [13] | Potency [14] | Potency [15] | Potency [16] | Potency [17] | Potency [18] | Potency [19] | Potency [20]

Nc1ccc(S(=O)(=O)NCc2ccccc2)cc1
inactive: Potency [1] | Potency [2] | Potency [3] | max response [4] -2.82% | Potency [5] | Potency [6] | Potency [7] | Potency [8] | Potency [9] | Potency [10] | Potency [11] | Potency [12] | Potency [13] | Potency [14] | Potency [15] | Potency [17] | Potency [18] | Potency [20]

CC1=C2[C@@H]([C@H](C)CC[C@H]2/C=C(\C)C(=O)O)[C@H](O)C1
inactive: Potency [1] | Potency [2] | Potency [3] | max response [4] -2.63% | Potency [5] | Potency [6] | Potency [7] | Potency [8] | Potency [9] | Potency [10] | Potency [11] | Potency [12] | Potency [13] | Potency [14] | Potency [15] | Potency [17] | Potency [18] | Potency [19] | Potency [20]
